Measured values: publication PMC4336329 (PLoS ONE, 2015)
The campaign covered roughly 310,000 compounds. About 14,000 (4.5%) showed an effect of 50% or more. Effects have a minus sign here. The sample holds strong results, similar compounds and a random draw of the others, so the mix is not that of the screen.

The molecules below were run against human ether-à-go-go-related gene (hERG) potassium channel (human, UniProt Q12809) (assay: primary screen, population patch clamp on CHO cells stably expressing hERG; higher = less effect of the substance).
Chain of human ether-à-go-go-related gene (hERG) potassium channel (Q12809 whole entry, looked up): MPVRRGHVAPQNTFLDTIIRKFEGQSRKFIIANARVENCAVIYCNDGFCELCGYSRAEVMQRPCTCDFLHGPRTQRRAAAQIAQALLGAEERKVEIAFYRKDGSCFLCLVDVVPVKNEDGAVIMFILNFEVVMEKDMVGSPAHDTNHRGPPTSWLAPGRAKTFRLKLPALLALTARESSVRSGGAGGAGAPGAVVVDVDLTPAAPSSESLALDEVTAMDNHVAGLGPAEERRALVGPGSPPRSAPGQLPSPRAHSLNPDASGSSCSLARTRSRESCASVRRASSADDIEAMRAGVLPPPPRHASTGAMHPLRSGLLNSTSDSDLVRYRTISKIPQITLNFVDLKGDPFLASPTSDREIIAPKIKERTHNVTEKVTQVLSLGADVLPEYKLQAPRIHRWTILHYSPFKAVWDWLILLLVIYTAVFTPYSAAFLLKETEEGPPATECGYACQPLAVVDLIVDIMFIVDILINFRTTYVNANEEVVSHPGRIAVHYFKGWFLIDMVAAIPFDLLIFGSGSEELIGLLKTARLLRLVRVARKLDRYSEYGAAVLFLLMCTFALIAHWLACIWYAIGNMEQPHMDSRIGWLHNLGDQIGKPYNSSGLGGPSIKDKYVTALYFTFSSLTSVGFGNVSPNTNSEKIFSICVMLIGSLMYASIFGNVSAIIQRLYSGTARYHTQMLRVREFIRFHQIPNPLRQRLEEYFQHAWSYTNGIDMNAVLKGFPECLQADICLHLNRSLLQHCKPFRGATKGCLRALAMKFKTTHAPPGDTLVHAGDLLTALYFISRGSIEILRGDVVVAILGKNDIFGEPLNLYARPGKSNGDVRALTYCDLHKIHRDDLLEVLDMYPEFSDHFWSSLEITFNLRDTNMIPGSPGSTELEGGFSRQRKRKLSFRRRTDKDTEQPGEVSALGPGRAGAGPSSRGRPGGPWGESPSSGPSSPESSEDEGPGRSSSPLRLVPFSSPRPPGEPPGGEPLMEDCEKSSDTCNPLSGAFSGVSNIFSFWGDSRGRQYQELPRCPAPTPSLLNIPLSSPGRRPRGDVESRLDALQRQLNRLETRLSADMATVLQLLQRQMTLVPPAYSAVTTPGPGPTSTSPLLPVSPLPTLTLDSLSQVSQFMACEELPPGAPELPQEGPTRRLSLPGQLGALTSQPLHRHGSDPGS
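Also: peak tail current of the secondary pulse compared with the same well before compound.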

Row | Structure (SMILES) | hERG current change (%, negative = inhibition) at 10uM
1 | COc1ccc(N(C(C)C(=O)N/N=C/c2ccc(OCC(C)C)cc2)S(C)(=O)=O)cc1 (stereo not shown) | -9.12%
2 | Cc1ccc(OCC(O)CN2CCN(CC(O)COc3ccc(C)cc3Cl)CC2)c(Cl)c1 (stereo not shown) | -24.3%
3 | C/C(=N\Nc1nnc2c3ccccc3n(C)c2n1)c1ccc(C)o1 | -52.4%
4 | CC1Cn2c(nc(=O)c3c2NCN(CCc2ccccc2)C3)S1 (stereo not shown) | 13.5%
5 | COc1cccc(S(=O)(=O)Nc2ccc(C(=O)Nc3ccncc3)cc2)c1 | 2.7%
6 | c1ccc(-c2cnc(CSc3ncnc4sccc34)o2)cc1 | 7.1%
7 | CSc1nc2sc3c(c2c(=O)n1C)CCCC3 | -13.5%
8 | Cc1ccc(S(=O)(=O)N2N=C3CCCCC3C2(O)C(F)(F)F)cc1 (stereo not shown) | 4.99%
9 | CCn1c(SCC(=O)N2CCc3ccccc32)nnc1-c1ccncc1 | -7.04%
10 | CC(=O)c1cccc(NC(=O)Nc2ccc(C(=O)N3CCOCC3)cc2)c1 | -0.351%
11 | O=[N+]([O-])c1ccc(N=Nc2ccc(O)cc2O)cc1 | 28.4%
12 | COC(=O)C1=C(C)NC2=C(C(=O)c3ccccc32)C1c1cccc(OC)c1 (stereo not shown) | 4.97%
13 | OC(COc1cccc2ccccc12)CN1CCN(c2cccc(Cl)c2)CC1 (stereo not shown) | 1.82%
14 | CC1S/C(=N/N=C/c2ccco2)N(Cc2ccc(F)cc2)C1=O (stereo not shown) | -11.3%
15 | Cc1ccc2nc3c(cc(C#N)c(=N)n3Cc3cccnc3)c(=O)n2c1 | -60.4%
16 | CCn1cc(C(=O)N2CCN(C(=O)c3ccco3)CC2)c2cc(OC)c(OC)cc2c1=O | 7.72%
17 | O=C(Nc1ccc(N2CCN(C(=O)c3cccs3)CC2)cc1)c1ccc(Br)o1 | -75.8%
18 | CC(C)CCNC(=O)C1CC2Cn3c(nc4cc(Cl)c(Cl)cc43)C2N1C (stereo not shown) | -56%
19 | Brc1cc2c(cc1Br)OCCOCCOCCOCCO2 | -76.5%
20 | C/C(=N\NC(=O)c1ccc(N(C)C)cc1)c1ccc(C)c(C)c1 | -14.5%
21 | Cc1cc2c(NC(=O)Nc3ccc(C(F)(F)F)cc3)cccc2nn1 | -2.37%
22 | CCN1CCN(c2cc(C)c3cc(NC(=O)c4cccnc4Cl)ccc3n2)CC1 | -6.83%
23 | Cc1nn(C)cc1CN1CCC(CO)(CCOc2ccccc2)CC1 | -22.6%
24 | COc1ccc(C(=O)NC(=S)NCc2cccnc2)cc1Br | -23.9%
25 | O=C(CSc1nnc(Nc2ccccc2F)s1)Nc1cccc(S(=O)(=O)N2CCCCC2)c1 | -6.58%

Row | Structure (SMILES) | hERG current change (%, negative = inhibition) at 10uM
26 | COc1cc(NS(=O)(=O)c2cc3c(cc2C)NC(=O)CO3)cc(OC)c1 | -62.2%
27 | O=C(CCn1cccn1)N1CCCC(N2CCN(c3cccc(Cl)c3)CC2)C1 (stereo not shown) | -54.1%
28 | N#Cc1ccsc1NC(=O)c1ccc(Cl)c([N+](=O)[O-])c1 | 21%
29 | COc1ccc(S(=O)(=O)NCc2ccccn2)cc1NC(=O)c1ccccc1 | 8.45%
30 | COc1ccc(CCN(C)C2CCCN(S(=O)(=O)c3ccccc3)C2)cc1OC (stereo not shown) | -77.2%
31 | CC(=O)c1ccc(C(=O)N(CCN(C)C)c2nc3c(Cl)cccc3s2)cc1.Cl | -48.6%
32 | CN(C)S(=O)(=O)N1CCN(CC(O)COc2ccc3cc(Br)ccc3c2)CC1 (stereo not shown) | -25.6%
33 | Nc1nc(Nc2ccccc2F)nc(N2CCOCC2)c1[N+](=O)[O-] | 4.6%
34 | Cc1cccc(CSc2ccc3nnc(-c4ccccn4)n3n2)c1 | -75.7%
35 | O=C(Nc1cccc(F)c1)c1cc(-c2ccco2)nc2ccccc12 | 9.26%
36 | CCOC(=O)CSc1nnc([C@H](Cc2ccccc2)NC(=O)OC(C)(C)C)o1 | -14.3%
37 | CCOC(=O)c1sc2c(c1C)c(=O)n(CCO)c(=O)n2Cc1ccccc1 | 4.88%
38 | CCc1c(C)sc(NC(=O)CN2CCN(C(=O)c3ccco3)CC2)c1C(=O)OC | -39.7%
39 | CCOC(=O)CC(NS(=O)(=O)Cc1ccccc1)c1ccc(C)cc1 (stereo not shown) | -5.46%
40 | Cc1[nH]c2ccc(Cl)cc2c(=O)c1CN1CCCC1 | 1.86%
41 | CCOC(=O)c1nnn2c1nc(N1CCN(C)CC1)c1ccccc12 | -4.25%
42 | COc1ccc(OCCCCN(C)Cc2ccccc2)cc1.O=C(O)C(=O)O | -45.7%
43 | COc1cc(COCC(O)CN2CCN(CCN3C(=O)c4cccc5cccc(c45)C3=O)CC2)cc(OC)c1OC.Cl (stereo not shown) | -62%
44 | Cc1cc(N2CCN(C(=O)c3ccco3)CC2)n2nc(C)nc2n1 | -44%
45 | O=C(NCC1CCCN(C(=O)c2cc(Cl)ccc2F)C1)c1ccc(F)cc1 (stereo not shown) | -6.65%
46 | Cc1ccc(NC(=S)N(CCN(C)C)Cc2cc3cc(C)ccc3[nH]c2=O)cc1 | -43.5%
47 | O=C(NCCN1CCOCC1)c1cccc(S(=O)(=O)N(Cc2ccccc2)c2ccccc2)c1 | -19.3%
48 | CCN(Cc1ccccc1)C(=O)COC(=O)c1c(C)nsc1NC | -6.97%
49 | O=C(O)c1ccccc1C(=O)N1CC=C(c2ccccc2)CC1 | 3.44%
50 | O=C(NNc1cc(Cl)cc(Cl)c1)C1CCC1 | 21.9%

Row | Structure (SMILES) | hERG current change (%, negative = inhibition) at 10uM
51 | CN(C)c1nc(OCCNC(=O)Nc2ccccc2)nc(N2CCCCC2)n1 | 0.123%
52 | N#Cc1nc(-c2ccc(OCc3ccc(Cl)cc3)cc2)oc1NCCCn1ccnc1 | 5.77%
53 | Cn1c(-c2ccsc2)c(-c2cccs2)c2cc(-c3ccc4cc[nH]c4c3)ccc21 | 12.1%
54 | Cc1ccc2cc3cc(C(=O)NCc4ccco4)oc3nc2c1 | -1.21%
55 | CC(NC(=O)COC(=O)Cc1ccsc1)C1CC2CCC1C2 (stereo not shown) | -12.1%
56 | COc1ccc(OCC(=O)N2CCN(C(=O)c3ccc(F)cc3)CC2)cc1 | -20.2%
57 | COc1ccc(N2CCN(CC(=O)NCc3ccccc3)CC2)cc1 | 0.922%
58 | O=C(COC(=O)c1ccc(S(=O)(=O)N2CCOCC2)cc1)NCc1cccs1 | 2.5%
59 | COc1ccc(C(=O)N2CCN(CCNC(=O)C(=O)Nc3ccc(F)cc3)CC2)cc1OC | -61.5%
60 | CN(C(=O)CO/N=C/c1ccc(OC(F)F)cc1)C1CCS(=O)(=O)C1 (stereo not shown) | -59.2%
61 | Cl.O=C(CN1CCC(NC(=O)c2ccccc2F)CC1)Nc1ccc2c(c1)OCCO2 | 6.04%
62 | C/C(=N\NS(=O)(=O)c1ccc(C)c([N+](=O)[O-])c1)c1cc2ccccc2o1 | -9.98%
63 | COc1ccc(NC(=O)c2nnn(CC(=O)Nc3ccccc3OC)c2N)c(OC)c1 | 0.272%
64 | CN(C)C(=O)N1CCNCC1.Cl | 12.8%
65 | COc1ccc(S(=O)(=O)N2CCC(C(=O)N3CCN(C)CC3)CC2)cc1OC | 17.3%
66 | Cc1cc(N(C)Cc2ccccc2)nc2cc(O)ccc12 | -56.4%
67 | COC(=O)c1ccc(C(=O)OC)c(NC(=O)CN2CCN(c3ccc(OC)cc3)CC2)c1 | 11.5%
68 | CN1CCN(c2nc(-c3ccccc3)cc(C(F)(F)F)n2)CC1 | -19.1%
69 | CN1CC(C(=O)c2ccccc2)C(c2ccccc2)C1 (stereo not shown) | -5.47%
70 | CCOC(=O)C1=C(c2cccc(Oc3ccccc3)c2)NC(=S)NC1C (stereo not shown) | -15.8%
71 | Cc1ccc(F)cc1NC(=O)CSCc1c(C)noc1C | -3.15%
72 | O=c1oc2ccccc2cc1-c1cn2cccnc2n1 | 1.91%
73 | Fc1cccc(Cl)c1-c1nnc2ccc3ccccc3n12 | 10.3%
74 | Cc1nnc(SCC(=O)N2CCc3ccccc3C2)n1-c1ccccc1 | -23.6%
75 | CCCN1CCN(C(=S)Nc2ccc([N+](=O)[O-])cc2)CC1 | -52.1%

Row | Structure (SMILES) | hERG current change (%, negative = inhibition) at 10uM
76 | O=C(CSc1ccc2nnc(-c3ccccn3)n2n1)Nc1ccc(F)cc1 | -48.2%
77 | CSc1nc2ccc(NS(=O)(=O)c3ccc(CNC(C)=O)cc3)cc2s1 | -0.24%
78 | CCO[C@@H]1OC(C(=O)NCc2nc3ccccc3[nH]2)=C[C@H](c2ccc(C(F)(F)F)cc2)[C@H]1CCCO | -3.34%
79 | COCCn1c(SCC(=O)Nc2ccc(F)cc2F)nc2c([nH]c3ccccc32)c1=O | 8.08%
80 | O=C(N/C(=C\c1ccc([N+](=O)[O-])cc1)C(=O)N1CCOCC1)c1ccco1 | -69.2%
81 | COc1cccc(NC(=O)c2ccc(-c3ccccc3[N+](=O)[O-])o2)c1 | -46.1%
82 | CC[C@]12C=CCN3CCC4(c5cc(Br)c(OC)cc5N(C)C4[C@@](O)(C(=O)OC)[C@@H]1OC(C)=O)C32 (stereo partly shown) | 7.6%
83 | CCN1CCN(CCCNC(=O)c2ccc(NC(=O)C3=CSCCO3)cc2)CC1 | 19.9%
84 | CC(C)COc1ccc(C(=O)OCCN2CCOCC2)c(O)c1.Cl | -25.2%
85 | O=C(NCCc1csc(-c2cccnc2)n1)c1ccccc1Br | -4.05%
86 | COc1ccccc1N(CC(=O)Nc1ccc(F)c(F)c1)S(C)(=O)=O | -1.01%
87 | Cc1ccc(CSc2nnc(-c3ccccn3)n2C)cc1 | -3.39%
88 | CCOC(=O)c1ccc(NC(=O)NCCc2cnc[nH]2)cc1 | 4.44%
89 | O=C(Nc1ccc(F)cc1)C1CCCN(c2cnccn2)C1 (stereo not shown) | -11.9%
90 | CS(=O)(=O)Cc1ccc(C(=O)NC2CCN(Cc3ccccc3)C2)cc1 (stereo not shown) | -5.28%
91 | COc1ccc(OC)c(S(=O)(=O)Nc2cc3c(cc2N2CCCC2)n(C)c(=O)c(=O)n3C)c1 | -50.7%
92 | Cc1cc(-c2csc3ncnc(N4CCN(C)CC4)c23)cc(C)c1C | -65.2%
93 | N#Cc1nc(Cc2cccc3ccccc23)oc1NCCN1CCOCC1 | -20.3%
94 | COc1ccc(NC(=O)c2ccc3c(=O)n4c(nc3c2)CCCCC4)cc1 | -40%
95 | C=CCn1c(=O)c2ccccc2n2c(SCC(=O)Nc3sc(C)c(CC)c3C(=O)OCC)nnc12 | 6.96%
96 | CN(C)c1ccc2c(O)cc(=O)n(C)c2c1 | 6.76%
97 | O=C(CSc1nnc(NC2CCCCC2)s1)NC1CCS(=O)(=O)C1 (stereo not shown) | -0.507%
